This passage reports growth results from PubChem BioAssay (NCI).

Test systems include NCI-H23 lung; NCI-H226 lung; NCI-H322M lung; HOP-62 NSCLC; NCI-H460 lung; 786-0 renal; DU-145 prostate; MDA-MB-231 breast; SF-268 CNS; UACC-62 melanoma; SK-MEL-28 melanoma; SN12C renal; UO-31 renal; OVCAR-5 ovarian; OVCAR-3 ovarian; NCI/ADR-RES ovarian; MDA-MB-435 melanoma; MCF7 breast; KM12 colon; SNB-19 CNS.
What all share (assay): NCI-60 one-dose screen, 48 h (100 = growth as untreated, 0 = no growth, -100 = all killed)
Conditions in all cases: 10 µM unless noted

The panel holds about 83,000 compounds, 20% with a hit somewhere; the sample as a whole holds those more often.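 A percent growth of 40 corresponds to 60% growth inhibition; 0 means no net growth; -100 means all cells died. Active threshold: below 10.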 A number with no mark means an inactive call. Activity calls are given as the source filed them.

As for `O=C1NC(=O)C(=Cc2cn(Cc3ccccc3)c3ccccc23)C(=O)N1`, the growth with NCI-H23 lung was 93.2%; with NCI-H226 lung it was -68.9% (active); with NCI-H322M lung it was 81.7%; in the assay on HOP-62 NSCLC, 73.9%; in the assay with NCI-H460 lung, 29.9%; in the assay on 786-0 renal, 104%. The growth is 100% in the assay on DU-145 prostate; 84.9% in the assay on MDA-MB-231 breast; 90.8% in the assay on SF-268 CNS; 40.6% with UACC-62 melanoma; 98% in the assay with SK-MEL-28 melanoma; 88.8% in the assay with SN12C renal. Besides, the growth was 71.7% in the assay on UO-31 renal; 18.4% with OVCAR-5 ovarian; 72.6% in the assay with OVCAR-3 ovarian; 106% with NCI/ADR-RES ovarian; 91.4% in the assay with MDA-MB-435 melanoma; 85.9% in the assay with MCF7 breast. The growth with KM12 colon was 99.5%.

In the case of `CC(=O)[O][Hg][c]1ccccc1`, the growth was -84.5% (active) in the assay with NCI-H23 lung; 81.9% in the assay with NCI-H226 lung; 40.1% in the assay on NCI-H322M lung; -87.9% (active) in the assay with HOP-62 NSCLC; -52.1% (active) in the assay on NCI-H460 lung; -96.4% (active) in the assay with 786-0 renal. The growth with DU-145 prostate is -97.9% (active); in the assay with MDA-MB-231 breast it was -54.8% (active); in the assay on SF-268 CNS, -86.4% (active); with SNB-19 CNS, -26.6% (active); in the assay with UACC-62 melanoma it was -69% (active); in the assay with SK-MEL-28 melanoma it was -88.4% (active). Besides, the growth with SN12C renal is -90.5% (active); in the assay with UO-31 renal, -94.2% (active); in the assay on OVCAR-3 ovarian it was -93.3% (active); with NCI/ADR-RES ovarian it was -39.1% (active); in the assay on MDA-MB-435 melanoma, -89.2% (active); in the assay on MCF7 breast, -75.2% (active). Besides, the growth in the assay on KM12 colon is -95.3% (active).

Turning to `COc1ccc(C2SCC(=O)Nc3c2c(C)nn3-c2nc3ccc(C)cc3s2)cc1O` (stereo not drawn), the growth in the assay on NCI-H23 lung is 55.3%; in the assay with NCI-H226 lung, 67.6%; with NCI-H322M lung, 56.3%; in the assay on HOP-62 NSCLC, 38.3%; in the assay on NCI-H460 lung it was 15.7%; in the assay on 786-0 renal, 58.4%. Also, the growth with DU-145 prostate was 73.5%; in the assay with MDA-MB-231 breast it was 36%; in the assay on SF-268 CNS, 44.8%; in the assay on SNB-19 CNS, 53.8%; in the assay on UACC-62 melanoma, 40.2%; in the assay with SK-MEL-28 melanoma it was 51.1%. The growth was 49.6% in the assay with SN12C renal; 28.4% with UO-31 renal; 67.2% in the assay with OVCAR-5 ovarian; 5.66% (active) in the assay with OVCAR-3 ovarian; 17.3% in the assay on NCI/ADR-RES ovarian; -25.5% (active) with MDA-MB-435 melanoma. Further, the growth in the assay on MCF7 breast was 15.4%; in the assay on KM12 colon it was 16.2%.

In the case of `O=[N+]([O-])c1ccc(/C=C/C=C/c2ccc(S(=O)(=O)F)cc2)c(Cl)c1`, the growth in the assay with NCI-H23 lung was 96.4%; with NCI-H226 lung, 99.8%; in the assay on NCI-H322M lung, 94.7%; in the assay with HOP-62 NSCLC, 99.9%; in the assay on NCI-H460 lung, 107%; in the assay with 786-0 renal, 97.5%. Moreover, the growth with DU-145 prostate was 107%; in the assay with MDA-MB-231 breast, 99.3%; with SF-268 CNS, 96.1%; in the assay with SNB-19 CNS, 94.3%; with UACC-62 melanoma it was 94.9%; in the assay on SK-MEL-28 melanoma, 98.6%. The growth in the assay with SN12C renal is 96.7%; with UO-31 renal it was 79.2%; with OVCAR-5 ovarian, 112%; in the assay on OVCAR-3 ovarian it was 109%; in the assay with NCI/ADR-RES ovarian it was 104%; in the assay on MDA-MB-435 melanoma, 92.9%. For the same molecule, the growth was 102% with MCF7 breast and 97.1% with KM12 colon.

For the molecule `CCCCCCCCCCCCOc1ccc(C(=O)Oc2ccc(CSP3(=O)OCC4OC(n5cnc6c(N)ncnc65)C(F)C4OP(=O)(O)OCC4OC(n5ccc(=O)[nH]c5=O)C(F)C4O3)cc2)cc1` (stereo not drawn), the growth in the assay with NCI-H23 lung is 101%; with NCI-H226 lung, 85.5%; in the assay with NCI-H322M lung, 79%; in the assay on HOP-62 NSCLC, 115%; in the assay on NCI-H460 lung it was 106%; with 786-0 renal, 89.1%. Besides, the growth in the assay with DU-145 prostate was 103%; in the assay with MDA-MB-231 breast, 108%; with SF-268 CNS, 107%; in the assay with SNB-19 CNS it was 101%; with UACC-62 melanoma, 118%; with SK-MEL-28 melanoma, 121%. Besides, the growth was 109% with SN12C renal; 92.9% in the assay with UO-31 renal; 115% in the assay on OVCAR-5 ovarian; 98.2% in the assay with OVCAR-3 ovarian; 102% in the assay with NCI/ADR-RES ovarian; 106% in the assay with MDA-MB-435 melanoma. The results for the growth in the assay on MCF7 breast and in the assay on KM12 colon were 93.4% and 106%, respectively.

In the case of `C[C@@H]1CC[C@@H]2[C@@H]1[C@H](OC(=O)/C=C/C1CCCCC1)[C@]1(C3CCCCC3)C[C@@H](OC(=O)CO)[C@@]2(C)O1`, the growth with NCI-H23 lung was 71.5%; in the assay on NCI-H226 lung, 56.9%; with NCI-H322M lung it was 85.6%; in the assay on HOP-62 NSCLC, 69.7%; in the assay with NCI-H460 lung, 64.2%; in the assay on 786-0 renal it was -10.1% (active). The growth with DU-145 prostate was 82.1%; in the assay with MDA-MB-231 breast, 61.5%; with SF-268 CNS, 39.6%; in the assay on SNB-19 CNS, 85.8%; in the assay on UACC-62 melanoma, 69.5%; in the assay with SK-MEL-28 melanoma, 74.5%. In addition, the growth with SN12C renal was 31.2%; in the assay on UO-31 renal, -44.2% (active); with OVCAR-5 ovarian, 101%; in the assay with OVCAR-3 ovarian, 70.6%; in the assay on NCI/ADR-RES ovarian, 12.2%; with MDA-MB-435 melanoma, 72.9%. In addition, the figures for the growth with MCF7 breast and with KM12 colon were 40.2% and 56%, respectively.

`[Cl][Hg][n]1cnc2c(Cl)c(Cl)c(Cl)cc21`: the growth in the assay on NCI-H23 lung was 101%; with NCI-H226 lung, 119%; with NCI-H322M lung, 93.4%; in the assay with HOP-62 NSCLC, 109%; with NCI-H460 lung, 98.1%; in the assay with 786-0 renal, 112%. Moreover, the growth in the assay with DU-145 prostate was 100%; in the assay with MDA-MB-231 breast it was 108%; with SF-268 CNS, 88%; with SNB-19 CNS, 102%; in the assay on UACC-62 melanoma, 86.5%; in the assay with SK-MEL-28 melanoma, 107%. Further, the growth with SN12C renal is 102%; in the assay on UO-31 renal it was 86.4%; with OVCAR-5 ovarian, 132%; in the assay on OVCAR-3 ovarian, 94.5%; with NCI/ADR-RES ovarian, 104%; with MDA-MB-435 melanoma, 107%. Further, the growth in the assay with MCF7 breast was 78.3%; in the assay with KM12 colon, 97.8%.

In the case of `COc1cc(C2(C#N)CCN(C)CC2)cc(OC)c1OC`, the growth is 104% in the assay with NCI-H23 lung; 110% in the assay on NCI-H226 lung; 129% with NCI-H322M lung; 103% in the assay with HOP-62 NSCLC; 102% with NCI-H460 lung; 102% in the assay on 786-0 renal. Also, the growth with DU-145 prostate was 113%; in the assay with MDA-MB-231 breast, 98.8%; with SF-268 CNS, 90.9%; with SNB-19 CNS it was 102%; in the assay on UACC-62 melanoma it was 94.3%; with SK-MEL-28 melanoma it was 106%. Moreover, the growth in the assay on SN12C renal was 103%; with UO-31 renal, 79.8%; in the assay with OVCAR-5 ovarian, 97.5%; with OVCAR-3 ovarian it was 108%; with NCI/ADR-RES ovarian, 104%; with MDA-MB-435 melanoma it was 103%. The results for the growth with MCF7 breast and with KM12 colon were 95.7% and 100%, respectively.
